Measured values: PubChem BioAssay AID1508600 (Functional Genomics Laboratory (NCATS/FGL), 2020)
The whole screen tested about 53,000 sequences, of which about 3,700 (7%) were called active. This excerpt belongs to a sample that is enriched for actives. Values without a mark were called inactive.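 How the source made its calls: active means gene knockdowns whose robust z-score for IL-1 alpha signal is at least 2 or at most -2, so actives lie on both sides; inactive means the rest.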

Experiment: Components of the Cytosolic LPS Sensing Pathway: Gene Identification via Genome-wide siRNA Screen;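 further: robust z of the log signal after scaling to non-targeting control siRNA wells of the plate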
Conditions: RAW264.7 macrophages, IL-1a HTRF, actives lie on both sides, screened at 100 nM (by protocol), cells primed 5 h with Pam3CSK4 first
How it was run: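 Supernatant IL-1a by HTRF from RAW264.7 cells primed with Pam3CSK4 (5 hours) and transfected with LipidA (24 hour) after 48h siRNA knockdown at 100 nM; cell viability checked with CellTiter-Glo.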

| Sequence | z-score |
| --- | --- |
| GGAUUGCAUCUUCCUCGAATT against Olfr816 | -2.27 (active) |
| GGAAACCUGAUACUAACAATT against Afmid | -1.88 |
| CCUUCAUGCAACAGCUACUTT against Nckap5l | -2.57 (active) |
| GCAGUGGGAAUCGAUAAAGTT against Fgfr2 | -0.876 |
| CGUUCUCUUGAAAUAAGCCTT against Pogk | -0.147 |
| CGGAUUCAUCAGUUUGGUATT against Cdc7 | 0.274 |
| UCUACAGGACUAUUAGAUUTT against Wnt6 | 0.563 |
| GGACAUGAUGAUGAUGAUGTT against Gldn | -1.8 |
| GGUGUCACGACAAACAUUCTT against Fam83h | -1.6 |
| GCAUUUCCCAGCCUGAUACTT against Aif1l | -0.584 |
| GGUCUGGAAUGGAGAACAGTT against Suox | 2.73 (active) |
| GUGCAACGUGAGCAAUACGTT against Selenbp2 | -0.417 |
| GCCCAAUAAAAUUGAAGGGTT against Pmis2 | -0.163 |
| GCCUGAUUGACUUAGAGUCTT against Eps8 | 0.821 |
| GGACAGAACCAUCUGAAGGTT against Aldh18a1 | 1.43 |
| GCCAUCCUUCCAUUUAAGATT against Wdyhv1 | -0.478 |
| CCGAAGGACAGUGUUUAUUTT against Mfsd11 | 0.212 |
| CGUGUUUGAUCACUACUCUTT against Tnfaip8l2 | -0.593 |
| GGAGGAAAAGGCUUUUCGATT against Ccdc70 | 1.04 |
| GGCUCGGUAUCGUUUUUCATT against Arl3 | 0.841 |
| GCUAACGAAGGUAGUGUACTT against Gtpbp8 | 3.34 (active) |
| GGUUCCUACACGAAAGGAUTT against Eif2b4 | 0.14 |

| Sequence | z-score |
| --- | --- |
| GCCUCAAUGGCACUCAAAUTT against Mdc1 | -0.217 |
| GGCCAUCAAGAGUUUCUUUTT against Nr0b1 | 0.876 |
| GCUCCGGAACAGAUAAAACTT against Kat14 | -0.485 |
| CCAUUUGAUCAAGCUUUAGTT against Spock3 | 0.0957 |
| GGACCUUGAGAUAUCUUUUTT against D130020L05Rik | -0.361 |
| GGAGUUUGAUCAGAUCCUATT against Asf1b | 1.74 |
| GGAUCUUAGCAUGUCAACATT against Zfp330 | -1.29 |
| GGUUAUAUCCAUGUGACACTT against Nkg7 | -1.15 |
| GGAAGUUAGUUUCGUUUUATT against Rprd1b | 2.03 (active) |
| GCACGUUCAGUGCACACCUTT against Nubp1 | 2.59 (active) |
| GGGAAAGUUUCUGCAUUCUTT against Lce1d | 2.07 (active) |
| GGACUGGUGGACAUAUGAATT against Os9 | 2.81 (active) |
| GUUUAUGGCCUCCUGUUGCTT against Gpbar1 | -0.773 |
| GGAAAGAGGAAAUCUUUAGTT against Furin | 2.04 (active) |
| GCCUUGGUCCUUAAAUAUATT against Slc7a2 | -0.414 |
| GGAAGGAAGGAAUAAAACUTT against Fitm2 | -0.981 |
| GCACUUCCGACUUUUUCACTT against Mettl24 | -1.69 |
| GGAAAUUCACAAACAUGGATT against Gins3 | -1.76 |
| CCUCGAGAGACUUUCAUGGTT against F2 | -0.475 |
| GCAGUCGCUUUGUUUUAUATT against Olfr1204 | -0.225 |
| GGAAGCCCACUACAACAAUTT against Krt19 | -0.236 |
| GGAUUUGUAAGACUAAUCUTT against Xdh | 0.00453 |

| Sequence | z-score |
| --- | --- |
| GGAGUGAGUCCUGAAGCAATT against Ifna12 | -0.372 |
| GGGAAGGACUGUAAGAAAATT against Dipk1a | -0.252 |
| CGGGUGCUAAAAUGUCUAUTT against Khdrbs2 | 2.81 (active) |
| GGAGAAAACACAAUGUCUUTT against Limd1 | 0.441 |
| CGUUGUUUAUUCCAAAGAGTT against Runx1 | 0.44 |
| GGAGGAUGACAAAAUCUAUTT against Rnf113a2 | 1.25 |
| GCAGUGUAUUGGUAAUCAATT against Olfr630 | 1.44 |
| GGGCAAGAUGGUCAGUAGATT against Tpt1 | 0.627 |
| CCUACAGUAUGUGGCAGAUTT against Grb7 | -1.49 |
| GGAAGAGAAUCAAGAGCCATT against Lrrc10 | -2.65 (active) |
| GCACUUACUCAUUAAUCACTT against Rnf20 | -2.56 (active) |
| GGCUGUCGUCAUUGAAGGATT against Ankrd27 | -0.771 |
| GAGUGUCUUGAACACAGCCTT against Olfr635 | -0.0711 |
| CCAGUAUAUUCUGAGGGUUTT against Isl1 | 0.374 |
| CCAGUACUCGUUUCACUUATT against Mrpl15 | 0.374 |
| GUGUAUGCGCUGAUCCUAUTT against 1700020N01Rik | 0.181 |
| CCUAAAGGUUCCCAACAGUTT against Serpinb3d | -0.517 |
| GCAAAUUCUCGGUGUCAAATT against Ezh2 | -1.04 |
| GGAGGAACAGAAGAAACUCTT against Tma7 | -0.0481 |
| GCAUUCACCGUACGUAUUCTT against Id4 | 0.187 |
| GGUAAUUUAAUGACACAUGTT against A130079P16Rik | 2.35 (active) |
| GGAGUUGAUUGAAAUCAUCTT against Atp5c1 | 0.466 |

| Sequence | z-score |
| --- | --- |
| GCUAUUUUUAUAAGGGCCATT against Sh2b2 | 2.94 (active) |
| GCUUCGAGUUACAAUGUCATT against Fbxw15 | -0.912 |
| CCAGACCAUUAACUUGAUUTT against Lsm8 | -0.739 |
| GGUCAACUCCUUUAUGAGCTT against Apoa4 | -0.238 |
| GGGCAAGAAAGGUGUUUUGTT against Prdx5 | 0.432 |
| CCAACUUCGAUGCUGAGAGTT against Anxa2 | -1.8 |
| GGACAUCAUGGACCUGAAGTT against Bmerb1 | -0.582 |
| GCUAACAGCAUCCUUUUUGTT against Vmn1r50 | -0.843 |
| GGAACUGUGUGUCUUCUCCTT against Kcns3 | -1.78 |
| CGUACUCUUUCUUUAAUCCTT against Umod | -0.622 |
| GGCGAGAAGGAAAUGUACATT against Arpc3 | 2.62 (active) |
| CCUGGUUAAAGGUUAUCCATT against Commd7 | -3.9e-05 |
| GGAACUAACGGAAUUACUGTT against Arl3 | 0.951 |
| GGAGACAGAUGAAUGAACCTT against Tifab | 0.0548 |
| CCAGCUUGUUACUAAGUAATT against Mgat3 | -0.227 |
| GGAGGAUAUAAAAAAGAAGTT against L2hgdh | 0.00317 |
| GGAGCUAGACAAAACUAAATT against Vmn2r81 | -0.882 |
| GCUUUUCAGUCUCAUAGUGTT against Huwe1 | 0.468 |
| GGAAUGUACCCAUAAAAGUTT against Nudt19 | 0.988 |
| GGGUUAUGGACACUACCCATT against Tnk1 | -1.84 |
| CCCAACACAAUAUUUGCCATT against Nfyc | 0.019 |
| GGGUCUGCCGUCAUCCAUATT against Acp6 | -0.563 |

| Sequence | z-score |
| --- | --- |
| GGAAAGUCUACAUGUAUUATT against Enpp6 | -0.886 |
| GGACUUUAGUGACAGCUAUTT against Fam243 | -0.233 |
| GGCAGGACGAACAUGGCUATT against Hspb1 | 1.2 |
| GGAACGAAUGAAAAGACUUTT against Tpp2 | 0.35 |
| CCGAUCUGAUAUAGUAGAATT against Stk31 | 2.18 (active) |
| GGAUGAGUUUUUAAAGUCATT against Otop2 | -0.883 |
| GGAAAGAUGUGGUCCAGCUTT against Sirt3 | 0.373 |
| GGACCACUUUUUCAGACUCTT against Ralgapa1 | 0.945 |
| GCCAAACUUACGUUUUUGATT against Trak2 | 0.81 |
| GCGUAACGCAGCAGCUAAGTT against Tarbp2 | -3.01 (active) |
| GGACGUAACAAAAUGUUCUTT against P2ry12 | 0.578 |
| GCAGCAUCGCGUAGAAACATT against Gar1 | -0.566 |
| GGUCUGGAGACAAUCAUCATT against Rnf222 | -2.47 (active) |
| GGUCCUUAAGUCCUUUGACTT against Cdr1os | 0.894 |
| GUGAGUAGGUAGGAAGCAUTT against Cd200r2 | -2.56 (active) |
| GGUGUGUUAAGGUUUUUAATT against Marchf1 | 3.68 (active) |
| CCCUAGUUUAUCUCCGGAUTT against Lhx1 | 1.15 |
| GCCUCAGCAUUACCACUAUTT against Pof1b | -1.86 |
| GGAGAAGUAAUGACAAAUUTT against Foxp4 | -1.47 |
| GGUUAAACCCUCUUCUCAUTT against Uhrf2 | -0.645 |
